Assay outcomes (PubChem BioAssay)
A selection: hits, their analogues and other compounds. The true share with any hit is near 4.2%.
tim23-1 inh = growth inhibitors of tim23-1 mutant yeast | 330,000 tested, 1.3% active | inhibition, % at 20 µM | AID 463212 | S. cerevisiae tim23-1 growth, BacTiter-Glo luminescence, 24 h;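 active = growth inhibition of the mutant yeast at or above 50%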;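 note: temperature-sensitive mutant grown at 25 °C; plate controls were DMSO-treated mutant yeast for no effect and medium wells lacking yeast for full effect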
tim10-1 inh = tim10-1 yeast growth inhibition. S. cerevisiae tim10-1 ts strain growth, BacTiter-Glo, 24 h. inhibition, % at 20 µM. 330,000 tested, 2.2% active;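 active = inhibition of at least 40%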;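 note: mutant grown at 25 °C; 0% = DMSO wells with yeast and 100% = wells holding no yeast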
TIM10 inh = inhibits growth of TIM10 yeast strain; S. cerevisiae TIM10 strain growth, BacTiter-Glo luminescence, 24 h; inhibition, % at 10 µM; 330,000 tested, 1.4% active; AID 463195;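 active = inhibition of 40% or more at the single tested concentration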;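 note: wild-type TIM10 isogenic control strain grown at permissive 25 °C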
V-ATPase pH = alters yeast V-ATPase proton transport; S. cerevisiae, pHLuorin cytosolic pH fluorescence; response, % at 10 µM; 350,000 tested, 0.37% active; AID 504577; in the data active = response mostly above about 7.3%, no sharp cut-off; inactive = mostly below about 5.4%; note: actives read high
NALP3 yeast inh = NALP3 inhibition in yeast. Yeast reconstituted NLRP3/ASC/caspase-1, beta-gal luminescence, 24 h. inhibition, % at 10 µM. 330,000 tested, 0.39% active;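 active = inhibition of 50% or more; inactive = inhibition below 50%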;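 note: plate controls were induced DMSO wells for no effect and uninduced yeast grown without galactose for full effect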
NALP1 yeast inh = blocks the NALP1 inflammasome reconstituted in yeast | AID 2071 | 280,000 tested, 0.61% active | inhibition, % at 10 µM | S. cerevisiae NALP1/ASC/caspase-1 growth, X-gal OD620, 72 h; in the data active = inhibition mostly above about 24%, no sharp cut-off; inactive = mostly below about 32%
* hit, by the source's call; x = not tested or not shown.

SMILES	tim23-1 inh	tim10-1 inh	TIM10 inh	V-ATPase pH	NALP3 yeast inh	NALP1 yeast inh
CCOc1ccc(CCNC(=O)C2CCN(c3nnc(-n4cccc4)s3)CC2)cc1	-5	-4	-5	1	11	42*
C(=C\c1nc(N2CCCC2)c2ccccc2n1)/c1ccccc1	31	0	22	11	48	64*
CCCOC(=O)CSC1=C(C#N)C(c2ccccc2Cl)CC(=O)N1 (stereo unspecified)	23	15	-14	-2	1	11
COc1cccc(NC(=O)COC(=O)Cc2ccc(Cl)cc2)c1	8	-26	-13	-1	9	30*
CN(CC(=O)Nc1ccccc1Cl)C(=O)C1CCN(C(=O)c2ccc(Cl)cc2)CC1	2	10	4	-3	-1	11
Cc1ccccc1N=C(NOCc1ccc(Cl)cc1Cl)c1nonc1N	16	12	-2	2	13	40*
CS(=O)(=O)c1ccc([C@@H](O)[C@@H](CO)NC(=O)C(Cl)Cl)cc1	0	-1	0	-8	-1	x
C=CCOc1ccc(C2C(C(=O)c3ccco3)=C(O)C(=O)N2CCCN(CC)CC)cc1 (stereo unspecified)	21	24	8	-1	-22	11
COc1ccc(C2=NNC(c3cccnc3)=Nc3ccccc32)cc1	2	23	15	1	6	11
CN(C)S(=O)(=O)Nc1ccc(NS(=O)(=O)N(C)C)c(S(=O)(=O)c2ccccc2)c1	9	-3	9	5	16	27*
CC(C)c1nnc(NC(=O)Cc2cccs2)s1	15	9	-5	-2	16	11
Cc1cc(C)c(Cc2c(C)nc3c(C(=O)NCc4ccco4)cnn3c2C)c(C)c1	36	38	34	0	23	42*
Cc1cc(C)cc(NC(=O)CSc2nc(CSc3ccc(Cl)cc3)cc(=O)[nH]2)c1	6	7	-16	-3	-3	34*
COc1ccccc1N1CCN(C(=O)c2sc3nc(-c4ccccc4)cn3c2C)CC1	44	38	33	-1	25	39
COc1ccc(S(=O)(=O)NCC2CCCN(Cc3cccnc3)C2)cc1 (stereo unspecified)	9	5	3	-1	19	32*
CCNC(=S)N/N=C/c1ccc(OCCOc2ccccc2C)cc1	-26	8	5	-1	7	21
COc1ccc(C(=O)CSc2nnc(-c3cc(C)cc(C)c3)o2)cc1	-2	0	7	-2	17	-6
Cc1ccc(S(=O)(=O)/N=C(/NC(=S)Nc2cccc(C)c2)c2ccccc2)cc1	14	38	18	-3	14	-2
COc1cc(NCc2ccccc2)c2ncn(Cc3ccccc3)c2c1	14	-12	-19	14*	12	x
CCOC(=O)c1ccccc1NC(=O)CSc1nc(N)cc(N)n1	-1	-19	-6	1	11	-56
COc1ccc(O)c(/C=N/NC(=O)c2cc(=O)[nH]c3ccccc23)c1	-34	4	6	0	1	45*
O=C(NCCN1CCCC1=O)C1CCC(=O)N(CCc2ccc(Cl)cc2)C1 (stereo unspecified)	4	5	4	5	-10	32*
COc1cc(C2N(C)CCC3(OCCO3)C2(C)C)cc(OC)c1OC (stereo unspecified)	-5	-18	-14	-2	7	22
COc1ccc(F)cc1C(=O)C1CCCN(Cc2cn(C)c3ccccc23)C1 (stereo unspecified)	3	18	14	-2	31	11
CN(CCNC(=O)CN1CCN(Cc2ccccc2Cl)C1=O)Cc1ccccc1	7	5	-4	2	7	45*
SMILES	tim23-1 inh	tim10-1 inh	TIM10 inh	V-ATPase pH	NALP3 yeast inh	NALP1 yeast inh
Cc1ccc(SCCC(=O)OCn2nnc3ccccc3c2=O)cc1	16	15	16	-1	16	-5
CCOCCCNCc1ccc(OCc2ccccc2Cl)cc1	-34	-57	-27	3	32	52*
CCC(C)[C@H](NC(=O)Nc1ccc2c(c1)OCCO2)C(=O)O (stereo partly specified)	-5	-11	2	2	11	-8
COc1cc(/C=N/OCC(=O)NC23CC4CC(CC(C4)C2)C3)ccc1OCc1ccccc1	19	31	21	6	26	12
COc1ccc(OC)c(S(=O)(=O)Nc2ccc(C(C)=O)cc2)c1	7	9	10	3	0	-8
O=C(O)CCCCNCc1ccccc1	8	-11	-3	0	7	40*
Cc1c(CN2CCC(CO)(CCOc3ccccc3)CC2)c(=O)n(-c2ccccc2)n1C	6	0	2	2	7	26*
Cc1cc(Nc2ccc(Br)c(C)c2)n2nc(C)nc2n1	18	16	3	4	8	19
O=C(c1ccco1)N1CCN(C(=S)Nc2cccc([N+](=O)[O-])c2)CC1	-2	1	14	3	18	2
CN1CCN(C(c2ccccc2)c2ccccc2)CC1	-4	5	11	4	-44	x
Cc1[nH]c2ccccc2c1C(=O)CSc1ncn[nH]1	5	9	8	-139	6	22
COc1ccccc1N1CCN(CCCCOc2cccc3ccccc23)CC1	10	2	8	5	36	54*
CSc1nc2c(c(=O)n1-c1ccc(C)cc1)SCC2	19	23	2	3	23	28*
COc1ccc(CCC(C)N(C)Cc2ccccc2)cc1 (stereo unspecified)	-14	-15	1	-3	19	30*
COC(=O)C[C@H]1c2cc(F)ccc2S(=O)(=O)N1C(C)C	12	5	-9	8	-4	x
O=C(CSc1nc(O)c(Cc2ccccc2)c(=O)n1-c1ccccc1)N1CCOCC1	13	8	-8	0	11	40*
OC(COC(c1ccccc1)c1ccccc1)CN1CCc2ccccc2C1 (stereo unspecified)	6	15	13	-3	9	4
CC(CCc1ccccc1)NC(=S)NC(=O)c1ccco1 (stereo unspecified)	44	8	20	8	29	18
COc1ccc(-c2csc3ncnc(N4CCN(S(=O)(=O)c5ccc(C(C)=O)cc5)CC4)c23)cc1	30	32	20	17*	7	x
O=C(Cn1ncc2c([nH]c3ccccc32)c1=O)NCC1CCN(Cc2ccc(F)cc2)CC1	2	9	-6	-7	7	29*
Cc1c(C)c2cc(Cl)c(O)c(CN3CCN(C)CC3)c2oc1=O	-11	6	-4	-5	-11	14
COc1ccc(C)cc1C(=O)CCC(=O)N1CCN(c2ccccc2F)CC1	19	6	-8	-2	6	x
